High-throughput results: PubChem BioAssay, Paczesny and Yang Labs, IUPUI and University of Michigan
Shown is part of a subset that was picked to be rich in hits.
ST2 inh = blocks human ST2 binding to IL-33; Q01638; AlphaLISA ST2-Fc/biotin-IL-33 interaction, 1 h; inhibition, % for hits at 17 µM; 78,000 compounds, 2.3% hits; AID 1259354; in the data active = inhibition above about 30%
Target sequence (Q01638 whole entry, looked up): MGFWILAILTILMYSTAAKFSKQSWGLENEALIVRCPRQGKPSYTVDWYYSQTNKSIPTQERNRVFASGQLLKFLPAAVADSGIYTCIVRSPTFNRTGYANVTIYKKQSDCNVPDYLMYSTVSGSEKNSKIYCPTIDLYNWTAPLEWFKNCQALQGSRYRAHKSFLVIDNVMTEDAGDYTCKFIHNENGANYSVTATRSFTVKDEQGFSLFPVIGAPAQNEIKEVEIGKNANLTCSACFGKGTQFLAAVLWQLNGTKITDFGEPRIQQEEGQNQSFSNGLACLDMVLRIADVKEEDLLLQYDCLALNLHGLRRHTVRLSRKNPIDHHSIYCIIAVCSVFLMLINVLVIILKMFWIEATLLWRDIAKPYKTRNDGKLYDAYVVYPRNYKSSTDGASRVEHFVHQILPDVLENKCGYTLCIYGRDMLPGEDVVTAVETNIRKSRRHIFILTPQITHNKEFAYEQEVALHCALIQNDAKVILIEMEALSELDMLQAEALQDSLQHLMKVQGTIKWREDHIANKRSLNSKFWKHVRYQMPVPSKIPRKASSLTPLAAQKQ
Of the large screens only hits and unclear results are named; the others gave an inactive call; ! = not active in a repeat.

COc1cc(OC)c(C=C2C(=O)OC3(CCCCC3)OC2=O)cc1Br	none
CCCCNC(=O)Cc1c(C(=O)O)[nH]c2ccccc12	none
COc1ccc(CNC(=O)C2(O)c3ccccc3NC(=O)N2c2cccc(OC)c2)cc1 (centres undefined)	none
COC(=O)C1=C(NC(=O)c2ccccc2Br)CCS1	ST2 inh 31%
Cc1ccc(CSC2=NCCN2C(=O)Cc2ccccc2)cc1	none
CC(=O)N1CCC(N2CCOC(CC3CCCCC3)C2)CC1 (centres undefined)	none
O=C(NCc1ccco1)c1cccn2c(=O)c3cc4ccccc4cc3nc12	none
CSc1cccc(NC(=O)c2nnn(Cc3cccc(F)c3)c2N)c1	none
CCc1ccc(N2C(=O)c3ccccc3NC2c2cccc([N+](=O)[O-])c2)cc1 (centres undefined)	none
O=C(c1ccc2c(=O)n(CCc3ccccc3)c(=O)[nH]c2c1)N1CCN(c2ncccn2)CC1	none
O=C(c1ccc2nc3sc4c(c3c(=O)n2c1)CCCC4)N1CCN(c2ccccc2)CC1	ST2 inh 31%
O=C(Nc1cccc(Cl)c1)c1ccc([N+](=O)[O-])cc1	none
Cc1ccc(C(=O)NC2=NCCS2)o1	none
CCOc1ccccc1C1C(C(=O)Nc2ccc(C)cc2C)=C(C)Nc2ncnn21 (centres undefined)	none
CCN(CC)c1ccc(CNc2ccc3c(c2)ncn3C)cc1	ST2 inh 50.0%!
COc1ccc(-c2nnc(-c3ccc(OC)cc3)o2)cc1	none
Cc1ccc2[nH]c3c(c2c1)CCCC3NCc1ccc(F)cc1 (centres undefined)	ST2 inh 32%
COc1ccc(C)cc1NC(=O)c1coc(=O)c2ccccc12	none
COc1ccc(C)cc1NC(=O)CNC(=O)c1cn(-c2ccccc2OC)c(=O)c2ccccc12	none
COc1cccc(-n2c(=O)[nH]c3sc(C)c(C)c3c2=O)c1	none
COc1ccc(-c2nc(N)n(C(=O)c3ccc(F)cc3)n2)cc1	none
COc1ccc(CCN(C)C2CCCN(C(=O)c3cscn3)C2)cc1OC (centres undefined)	none
CCOc1ccc(NC(=O)CSC2=NS(=O)(=O)c3ccccc32)cc1	none
O=C1C2CC=C(Cl)CC2C(=O)N1CNc1ccccc1Cl (centres undefined)	none
CN1CCN(c2nc(-c3ccccc3)c(C#N)c(=O)[nH]2)CC1	none
O=C(NCc1ccccn1)C(Sc1ccccc1)c1ccccc1 (centres undefined)	none
O=S(=O)(c1cccc(Cl)c1Cl)N1CCOCC1	none
O=C(O)Cc1ccc(NCc2ccc(Cl)cc2)cc1	none
O=[N+]([O-])c1ccccc1OCCOc1cccc2cccnc12	none
CCOc1cccc(C2NC(=O)NC(C)=C2C(=O)OCCc2ccccc2)c1 (centres undefined)	none
O=[N+]([O-])c1ccc(OCCCCN2CCOCC2)cc1	none
Oc1ccccc1C1=Nc2ccccc2N=C(c2ccccc2)C1	none
COc1ccc(C2C(C(=O)N3CCOCC3)c3cc(OC)c(OC)cc3C(=O)N2C)cc1OC (centres undefined)	none
COc1ccc(-c2ncnn2-c2sc3c(c2C#N)CCCCC3)cc1OC	ST2 inh 44%
CN1CCN(CCCNC(=O)CSc2c3c(nc4ccc(Cl)cc24)CCCC3)CC1	none
CCC1c2cccn2CCN1CC(=O)NCc1ccc(C(=O)OC)o1 (centres undefined)	none
CCn1ccc(-c2c(-c3ccccc3)ncn2Cc2cccnc2-n2cncn2)n1	none
C#CCCC(=O)N(CCC)Cc1cccc(Cl)c1	none
O=C1Nc2ccccc2C(O)(C(=O)NCc2ccc3c(c2)OCO3)N1c1ccccc1 (centres undefined)	ST2 inh 30.0%
CCOC(=O)C1=C(Nc2ccccc2)CC(C)(O)C(C(=O)OCC)C1c1ccc(C)cc1 (centres undefined)	none
Cn1c(COc2ccc(Cl)cc2Cl)nc2ccccc21	none
CC(=O)Oc1ccc2c(=O)c(Oc3ccccc3)coc2c1	none
Nc1c(C(=O)Nc2cccc(C(F)(F)F)c2)sc2nc3c(cc12)CCCCC3	ST2 inh 42.0%
Cc1cccn2c(=O)c3cc(C(=O)Nc4ccccc4F)sc3nc12	ST2 inh 35.0%
O=C(CSc1nc2ccccc2o1)Nc1ccccc1	none
CSC1=N/C(=C\c2cc3c(cc2Br)OCO3)C(=O)S1	none
COc1cc(C(=O)Nc2nc(-c3ccc4c(c3)OCO4)cs2)cc(OC)c1OC	none
CC(C)C(C(=O)Nc1ccc([N+](=O)[O-])cc1)N1C(=O)c2ccccc2C1=O (centres undefined)	none
O=C(c1cn[nH]n1)N1CCC(Nc2ccccn2)CC1	none
CCCn1c(NC(C)c2cc(Cl)ccc2O)nc2ccccc21 (centres undefined)	none
CCc1ccc(C2C(C(=O)Nc3ccc(F)cc3)=C(C)NC3=C2C(=O)CC(C)(C)C3)cc1 (centres undefined)	none
N#Cc1cc(N2CCCC2C(=O)O)c([N+](=O)[O-])cc1C#N (centres undefined)	none
O=C(Nc1ccc2[nH]c(=O)[nH]c2c1)C(c1ccccc1)c1ccccc1	none
COc1ccc2nc(N3CCCC(C(=O)NC4CC4)C3)sc2c1 (centres undefined)	none
CC(C)Cn1nc(-c2ccccc2)c2ccccc2c1=O	none
CCc1cn[nH]c1C1CCN(C(=O)c2cnn3cc(CCO)cnc23)CC1	none
O=S(=O)(c1ccccc1)c1nc(-c2ccc(F)cc2)oc1N1CCCCC1	none
O=C(Nc1nnc(N=Cc2ccc([N+](=O)[O-])s2)s1)c1ccc([N+](=O)[O-])cc1	none
CC(C)Oc1ccc(NC(=O)c2ccc([N+](=O)[O-])cc2Cl)cc1	none
C=CCNc1nc2ccccn2c(=O)c1/C=C1\SC(=O)N(CCC)C1=O	none
COC(=O)C1=C(NC(=O)c2ccc(Cc3ccccc3)cc2)CCS1	ST2 inh 31.0%
Fc1ccccc1OCCN1CCNCC1	none
CCCCOC(=O)Nc1ccccc1C(=O)N1CCCCC1	none
CCCCOC(=O)Nc1ccc(N(C)C)cc1	ST2 inh 42.0%
COC(=O)c1ccc(C(=O)Nc2sc3c(c2C#N)CCCCC3)cc1	none
COc1ccc(Nc2nc3c(C)cccn3c(=O)c2C=NCc2ccccc2)cc1	ST2 inh 40%
O=C(Nc1cccc(Cl)c1)C(O)c1ccccc1 (centres undefined)	none
CC(=O)NS(=O)(=O)c1ccc(NC(=O)COc2ccc(Cl)cc2)cc1	none
O=C1N=c2ccccc2=C1c1sc(Nc2ccc(Br)cc2)nc1O	ST2 inh 40%
Cc1ccc(C(=O)Nc2ccc(Br)cc2)cc1	none
Cc1c(Cl)c(C)c([N+](=O)[O-])c(O)c1C=Nc1ccc(C(=O)O)cc1	none
Cc1c(Cl)c([N+](=O)[O-])cc([N+](=O)[O-])c1N1CCCC1	ST2 inh 40%
CCOc1ccc2[nH]cc(C(=O)c3ccccc3)c(=O)c2c1	none
O=C(NCc1ccccc1)c1ccc2nc3sc4c(c3c(=O)n2c1)CCCC4	none
COc1cc(NC(=S)N[C@H]2CO[C@H]3[C@@H]2OC[C@H]3OC(=O)Nc2ccc(C(C)=O)cc2)cc(OC)c1	none
O=C(O)c1cc2c3c(c1)C1C=CCC1C(c1cccc([N+](=O)[O-])c1)N3CC1CC=CC21 (centres undefined)	ST2 inh 40%
CCc1ccc(N=Cc2cc(Br)ccc2O)cc1	ST2 inh 36.0%
COCCNC(=S)N[C@H]1C[C@H]2C(=O)NC[C@@H](CCC(=O)N3CCN(c4ccccc4)CC3)N2C1	none
